Nrf2 block: Nrf2 qHTS screen for inhibitors; A549 ARE-Fluc reporter, luciferase luminescence, 18-24 h; Potency, µM (top dose mostly 46 µM), for the others: top-dose activity change, negative = inhibition, hits mostly inhibitors; 360,000 compounds, 2.1% hits; AID 504444, 2011; also: % is scaled to controls: 0 for no effect and ±100 for the full control effect; nearly all actives have a fitted effect of over 60% in size
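Cells were seeded and rested 2 h, then exposed to compounds for 18-24 h. CellTiter-Fluor was read first as a viability measure. BugLite was added 15 min before the final luminescent read of ARE-luciferase activity in A549 cells.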
Nrf2 activator: qHTS of Nrf2 Activators; AREc32 ARE-luciferase reporter (MCF7-derived line), luminescence, 24 h; Potency, µM (doses to about 46.1 µM), for inactives: at the highest dose activation, hits mostly activators; 410,000 compounds, 0.31% hits; AID 624171, 2012; also: % of control where 0% means no effect; nearly all actives have a fitted effect of over 65% in size
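Luminescent ARE reporter assay in AREc32_Fluc cells: overnight plating at 37 deg C, 24 hr compound incubation, Steady-Glo added, 30 min RT before reading.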
ELG1 DNA repair: qHTS screen for small molecules that inhibit ELG1-dependent DNA repair in human embryonic kidney (HEK293T) cells expressing luciferase-tagged ELG1. HEK293T ELG1-luciferase reporter, luminescence, 16 h; DNA damage induced by 5-fluorouridine. Potency, µM (series often up to 46.1 µM), without a hit: at the highest dose activity change, negative = inhibition, actives largely listed as inhibitors. 330,000 compounds, 2.3% hits; also: % is scaled to controls: 0 for no effect and ±100 for the full control effect; nearly all actives have a fitted effect of over 55% in size
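Step one: seed 2,000 cells per well. Step two: pin-transfer compound or DMSO alongside 5-fluorouridine. Step three: incubate 16 hr, 37 °C, 5% CO2. Step four: add ONE-Glo, wait 30 min, read luminescence.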
A549 tox: Nrf2 qHTS screen for inhibitors: counterscreen for cytotoxicity. 390,000 compounds, 0.16% hits. A549 ARE-Fluc cells, CellTiter-Fluor viability, 18-24 h. Potency, µM (doses to about 46 µM), for inactives: at the top dose activity change, negative = cytotoxicity, most hits filed as inhibitors. AID 504648, 2011; also: % is scaled to controls: 0 for no effect and ±100 for the full control effect
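A549 ARE-Fluc cells in 5% FBS OPTI-MEM, 5000 cells/well, rested 2 h then exposed to compounds in concentration-response for 18-24 h at 37 °C. Viability by CellTiter-Fluor fluorescence (Ex 405/Em 525) after 30 min; luciferase luminescence (BugLite, 15 min, RT) read afterwards.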
ELG1 FLuc counter: qHTS screen for small molecules that inhibit ELG1-dependent DNA repair: Hit Confirmation in Cell-Based Luciferin Assay. cell-free firefly luciferase luminescence counter-screen, ViewLux. shares compounds with ELG1 DNA repair. 350 compounds, 3% hits. Potency, µM (titrated, usually from 46.1 µM), for the others: top-dose activity change, negative = inhibition, hits mostly inhibitors. AID 624247, 2012; also: % is scaled to controls: 0 for no effect and ±100 for the full control effect
ELG1 Luc conf: HTS assay for small molecules that inhibit ELG1-dependent DNA repair in human embryonic kidney (HEK293T) cells expressing luciferase-tagged ELG1: Hit Confirmation | HEK293T ELG1-luciferase levels, luminescence; cells co-treated with 5-fluorouridine | 670 compounds, 68% hits | Potency, µM (highest dose often 46.1 µM), for inactives: at the top dose activity change, negative = inhibition, actives largely listed as inhibitors | shares compounds with ELG1 DNA repair; also: % is scaled to controls: 0 for no effect and ±100 for the full control effect; nearly all actives have a fitted effect of over 55% in size
Target sequence (Q96QE3 whole entry, looked up): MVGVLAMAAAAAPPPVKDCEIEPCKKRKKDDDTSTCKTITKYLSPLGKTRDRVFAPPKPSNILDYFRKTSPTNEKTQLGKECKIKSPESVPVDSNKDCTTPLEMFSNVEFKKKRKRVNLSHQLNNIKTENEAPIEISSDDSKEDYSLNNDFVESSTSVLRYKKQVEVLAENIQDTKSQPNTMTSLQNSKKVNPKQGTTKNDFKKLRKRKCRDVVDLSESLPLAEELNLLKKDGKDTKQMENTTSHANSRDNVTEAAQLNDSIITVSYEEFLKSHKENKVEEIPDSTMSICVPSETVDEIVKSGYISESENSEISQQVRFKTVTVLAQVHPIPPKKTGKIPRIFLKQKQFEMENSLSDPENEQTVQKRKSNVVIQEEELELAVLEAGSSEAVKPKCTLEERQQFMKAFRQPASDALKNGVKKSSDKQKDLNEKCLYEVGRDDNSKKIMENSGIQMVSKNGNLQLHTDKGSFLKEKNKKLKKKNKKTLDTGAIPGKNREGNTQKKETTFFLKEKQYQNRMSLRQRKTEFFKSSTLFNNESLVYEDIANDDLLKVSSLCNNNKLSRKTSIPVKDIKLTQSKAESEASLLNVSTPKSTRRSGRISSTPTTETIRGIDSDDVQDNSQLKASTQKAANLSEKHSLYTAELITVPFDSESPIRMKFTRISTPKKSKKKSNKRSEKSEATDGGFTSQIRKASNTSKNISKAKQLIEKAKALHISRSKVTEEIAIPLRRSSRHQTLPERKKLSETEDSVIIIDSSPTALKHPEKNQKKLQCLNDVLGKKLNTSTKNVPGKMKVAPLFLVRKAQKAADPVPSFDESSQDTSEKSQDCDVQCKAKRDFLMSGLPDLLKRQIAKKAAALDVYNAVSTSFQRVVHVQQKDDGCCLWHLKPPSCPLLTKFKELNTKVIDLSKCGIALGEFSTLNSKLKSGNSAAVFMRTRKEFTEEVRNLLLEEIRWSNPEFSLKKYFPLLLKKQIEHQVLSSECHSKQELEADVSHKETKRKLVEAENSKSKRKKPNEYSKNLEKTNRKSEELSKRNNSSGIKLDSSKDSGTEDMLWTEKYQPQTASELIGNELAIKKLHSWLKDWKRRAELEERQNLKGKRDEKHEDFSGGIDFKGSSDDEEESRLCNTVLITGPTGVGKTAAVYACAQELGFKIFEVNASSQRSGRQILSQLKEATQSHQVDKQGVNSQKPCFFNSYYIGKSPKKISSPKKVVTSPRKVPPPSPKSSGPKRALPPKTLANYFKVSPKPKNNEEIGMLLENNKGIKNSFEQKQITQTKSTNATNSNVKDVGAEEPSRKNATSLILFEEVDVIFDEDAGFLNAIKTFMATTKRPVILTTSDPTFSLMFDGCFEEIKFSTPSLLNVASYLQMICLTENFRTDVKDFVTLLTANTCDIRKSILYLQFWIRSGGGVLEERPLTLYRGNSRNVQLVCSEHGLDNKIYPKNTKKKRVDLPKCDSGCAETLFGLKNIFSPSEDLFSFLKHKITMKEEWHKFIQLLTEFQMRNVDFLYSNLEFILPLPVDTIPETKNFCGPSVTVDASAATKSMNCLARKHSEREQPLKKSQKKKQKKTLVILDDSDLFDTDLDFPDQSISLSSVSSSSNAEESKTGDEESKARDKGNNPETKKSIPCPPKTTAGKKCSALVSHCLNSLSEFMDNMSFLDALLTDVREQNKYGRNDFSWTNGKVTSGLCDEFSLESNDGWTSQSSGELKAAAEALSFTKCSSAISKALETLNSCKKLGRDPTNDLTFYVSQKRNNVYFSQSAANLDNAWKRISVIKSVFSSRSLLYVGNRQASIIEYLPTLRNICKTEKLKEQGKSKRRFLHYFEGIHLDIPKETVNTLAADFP
ELG1 MMS Luc: MMS-stimulated human ELG1 repair inhibition, confirmed; HEK293T luciferase-tagged ELG1 level, MMS stimulated; 670 compounds, 53% hits; Potency, µM (top dose mostly 46.1 µM), inactives show at the top dose activity change, negative = inhibition, actives largely listed as inhibitors; shares compounds with ELG1 DNA repair; AID 624249; also: % is scaled to controls: 0 for no effect and ±100 for the full control effect; nearly all actives have a fitted effect of over 60% in size
ELG1 5-FU: qHTS screen for small molecules that inhibit ELG1-dependent DNA repair: Hit Confirmation with 5FU Viability; Potency, µM (series often up to 46.1 µM), for inactives: at the highest dose activity change, negative = viability loss, usual class: cytotoxic; cell viability with 5-FU, ELG1-dependent repair; shares compounds with ELG1 DNA repair; AID 624250, 2012; 670 tested, under 10 active;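 also: ELG1-luc HEK293T cells cotreated with 5-fluorouridine at 10 µM final; viability measured 16 h after compound addition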
ELG1 MMS viab: qHTS screen for small molecules that inhibit ELG1-dependent DNA repair: Hit Confirmation with MMS Viability; shares compounds with ELG1 DNA repair; Cell viability with MMS, ELG1-dependent DNA repair; Potency, µM (titrated, usually from 46.1 µM), inactives show at the top dose activity change, negative = viability loss, hits mostly cytotoxic; 670 compounds, 33% hits;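 also: ELG1-luc HEK293T cells co-treated with 10 µM MMS; viability read 16 h after compound addition; % is scaled to controls: 0 for no effect and ±100 for the full control effect; nearly all actives have a fitted effect of over 60% in size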
ELG1 unstim viab: qHTS screen for small molecules that inhibit ELG1-dependent DNA repair: Hit Confirmation with Unstimulated Viability Assay | AID 624252, 2012 | 900 compounds, 8% hits | Potency, µM (highest dose often 45.9 µM), for the others: top-dose activity change, negative = loss of viability, most hits filed as cytotoxic | shares compounds with ELG1 DNA repair | cell viability counter-screen, unstimulated, luminescence;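 also: compound exposure lasted 16 hours before reading; % is scaled to controls: 0 for no effect and ±100 for the full control effect; nearly all actives have a fitted effect of over 55% in size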
FLuc enzyme: qHTS screen for small molecules that inhibit ELG1-dependent DNA repair: Hit Confirmation in Biochemical Luciferin Assay. shares compounds with ELG1 DNA repair. purified firefly luciferase, luminescence counter-screen. Potency, µM (titrated, usually from 57.5 µM), without a hit: top-dose activity, negative = inhibition, usual class: inhibitors. 350 compounds, 10% hits; also: % is scaled to controls: 0 for no effect and ±100 for the full control effect
* = called active by the depositor; ? = inconclusive; / = no result shown. An excerpt weighted towards active compounds, which were near 3.7% of everything screened. Calls follow the shape of the dose curve; as a rule, active = well fitted curve in the direction sought with a large enough effect; inconclusive = small, poorly fitted or top-dose-only effect, or another doubt; inactive = no such curve, though single readings can be large; an effect the other way counts as inactive or inconclusive. Potency is read from the fitted curve at half-maximal effect.

SMILES | Nrf2 block | Nrf2 activator | ELG1 DNA repair | A549 tox | ELG1 FLuc counter | ELG1 Luc conf | ELG1 MMS Luc | ELG1 5-FU | ELG1 MMS viab | ELG1 unstim viab | FLuc enzyme
COc1cc2c(cc1OC)[C@@H]1C(=O)c3ccc4c(c3OC1CO2)CC(C(C)C)O4 (some centres not stated) | / | / | / | / | ? | 25µM* | 0.044µM* | -22% | 0.04µM* | ? | -4%
CCCCN=C[C@]12CCC(O)CC1(O)CCC1[C@@H]2CC[C@]2(C)[C@H](C3C=CC(=O)O3)CCC12O (some centres not stated) | ? | -3% | 1µM* | -16% | ? | 1.6µM* | 0.89µM* | ? | 2µM* | 0.63µM* | -3%
CC(C)(O)/C=C/C(=O)[C@](C)(O)C1[C@H](O)C[C@@]2(C)C3CC=C4C(C=C(O[C@@H]5O[C@H](CO)[C@@H](O)[C@H](O)[C@H]5O)C(=O)C4(C)C)[C@]3(C)C(=O)C[C@]12C (some centres not stated) | 5% | 0% | ? | 5% | / | / | / | / | / | / | /
N#CC(C#N)=Cc1ccc(O)c(O)c1 | -23% | 1% | 8% | 0% | / | / | / | / | / | / | /
CCOC(=O)c1ccc(NC(=O)c2nc[nH]c2C(=O)NCCNC(=O)c2[nH]cnc2C(=O)Nc2ccc(C(=O)OCC)cc2)cc1 | 4% | 3% | 0.52µM* | 8% | ? | 0.79µM* | 1.4µM* | ? | ? | -21% | ?
O=C(Nc1ccc(Br)cc1C(=O)c1ccccc1Cl)c1ccccc1F | 6% | -1% | / | -4% | / | / | / | / | / | / | /
